In the library only some 18% were active in any assay of this set; here they are far more common.
TDP1 cell noCPT – qHTS for Inhibitors of human tyrosyl-DNA phosphodiesterase 1 (TDP1): qHTS in cells in absence of CPT. AID 686978, 2013. DT40 Tdp1-/- hTDP1 cells, no CPT, ATP luminescence, 48 h. 15% of 420,000 active. Potency, µM (highest dose often 46.2 µM), for inactives: at the top dose activity change, negative = growth inhibition, most hits filed as inhibitors; further: potency means the concentration at half of the fitted maximal effect; nearly all actives have a fitted effect of over 55% in size
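Seeded 400 DT40-hTDP1 cells/well (vehicle DMSO, no 20 nM CPT); pinned compounds; ≥48 hr at 37 °C; CellTiter-Glo luminescence as viability measure.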
RORg inh – qHTS for inhibitors of ROR gamma transcriptional activity | Nuclear receptor ROR-gamma (Mus musculus), P51450 | Drosophila S2 Gal4-RORgamma UAS-luciferase reporter, 20 h | Potency, µM (doses to about 53.6 µM), for inactives: at the top dose activity change, negative = inhibition, most hits filed as inhibitors | AID 2551, 2010 | 5.4% of 310,000 active; further: potency means the concentration at half of the fitted maximal effect; nearly all actives have a fitted effect of over 60% in size
Target sequence (P51450 whole entry, looked up, the tested form may be a part): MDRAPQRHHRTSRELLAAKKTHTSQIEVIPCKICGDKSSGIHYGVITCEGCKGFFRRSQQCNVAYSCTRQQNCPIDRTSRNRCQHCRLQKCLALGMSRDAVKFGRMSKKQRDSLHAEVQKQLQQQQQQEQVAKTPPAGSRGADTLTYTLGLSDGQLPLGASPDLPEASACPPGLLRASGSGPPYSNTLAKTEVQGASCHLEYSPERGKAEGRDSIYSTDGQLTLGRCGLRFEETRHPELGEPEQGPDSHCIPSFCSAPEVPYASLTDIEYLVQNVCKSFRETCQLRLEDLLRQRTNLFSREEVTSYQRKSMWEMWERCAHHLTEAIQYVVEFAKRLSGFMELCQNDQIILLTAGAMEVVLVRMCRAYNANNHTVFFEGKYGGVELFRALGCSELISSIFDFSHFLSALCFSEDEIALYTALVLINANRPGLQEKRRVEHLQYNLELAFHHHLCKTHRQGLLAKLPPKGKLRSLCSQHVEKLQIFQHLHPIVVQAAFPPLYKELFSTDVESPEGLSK
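Luciferase reporter read in Schneider cells carrying Gal4-RORγ (mouse) and UAS-Photinus luciferase; cells given compound 1 h before 700 uM copper sulfate induction, then incubated 20 h at ambient temperature.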
IL-1B inflam inh – qHTS for Inhibitors of Inflammasome Signaling: IL-1-beta AlphaLISA Primary Screen; THP-1 LPS/ATP IL-1B secretion, AlphaLISA, 16 h; active compounds read low; AID 743279, 2014; activity change, % at 57.5 µM; 4.7% of 360,000 active; in the data active means activity change below about -50%; inconclusive means mostly about -30% to -49%
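THP-1 cells pretreated 1 hr with compounds (up to 57.5 uM final), then stimulated with LPS (250 ng/mL final) plus ATP (1.25 mM final); secreted IL-1B measured by AlphaLISA after 16 hr, decreased signal indicating inhibition.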
LDHA inh – qHTS assay for inhibitors of human lactate dehydrogenase | L-lactate dehydrogenase A chain (Homo sapiens), P00338 | purified LDHA, NADH/diaphorase-resazurin fluorescence; active compounds read low | activity change, % (values are at about 110 or 230 µM) | 0.15% of 480,000 active | AID 1347041, 2019; in the data active means activity change below about -30%; inconclusive means mostly about -25% to -30%;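 further: plate controls were DMSO wells for no effect and wells without enzyme for full effect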
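Human LDH5 at 2 nM final in Tris HCl pH 7.4 with 0.06 mM NADH and 0.2 mM pyruvate, reacted 5 minutes at room temperature. Remaining NADH coupled via diaphorase/resazurin; resorufin fluorescence read at 0 and 20 minutes, normalized to enzyme-free and DMSO wells.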
Gal4-VP16 FLuc – VP16 counterscreen qHTS for inhibitors of ROR gamma transcriptional activity. 3.5% of 310,000 active. Drosophila S2 Gal4-VP16 UAS-luciferase, luminescence, 20 h. Potency, µM (series often up to 53.6 µM), without a hit: top-dose activity, negative = inhibition, hits mostly inhibitors;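 further: Gal4-VP16 expression switched on by copper sulfate through the metallothionein promoter; potency means the concentration at half of the fitted maximal effect; nearly all actives have a fitted effect of over 50% in size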
DT40 TDP1 CPT – qHTS for Inhibitors of human tyrosyl-DNA phosphodiesterase 1 (TDP1): qHTS in cells in presence of CPT. 12% of 420,000 active. chicken DT40 Tdp1-/-;hTDP1 cells + 20 nM CPT, ATP luminescence, 48 h. Potency, µM (series often up to 46.2 µM), inactives show at the top dose activity change, negative = growth inhibition, usual class: inhibitors; further: potency means the concentration at half of the fitted maximal effect; nearly all actives have a fitted effect of over 55% in size
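Chicken DT40 Tdp1-/- cells stably complemented with human TDP1 were seeded at 400 cells/well in medium containing 20 nM camptothecin, exposed to pin-transferred compounds, and grown at 37 °C for at least 48 hr. Viability was read as ATP luminescence.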
An asterisk follows results filed as active; i = inactive; u = inconclusive; x = not tested or not shown. Unless noted, the call rests on the fitted dose curve; in most records, active means well fitted curve in the direction sought with a large enough effect; inconclusive means small, poorly fitted or top-dose-only effect, or another doubt; inactive means no such curve, though single readings can be large; an effect the other way counts as inactive or inconclusive. Unless noted, on the % scale 0 is the no-effect control and ±100 the full control effect.

SMILES | TDP1 cell noCPT | RORg inh | IL-1B inflam inh | LDHA inh | Gal4-VP16 FLuc | DT40 TDP1 CPT
COC(=O)c1c(C)[nH]c(C(=O)OC(C)C(=O)NC2CCCCC2)c1C (stereo not drawn) | x | x | x | 12.5 | x | x
C=CCSC1=C(C#N)C(c2ccccc2Cl)C(C(=O)c2cccs2)C(O)(C(F)(F)F)N1 (stereo not drawn) | 16.4µM* | u | 10.4 | -1.7 | u | u
COc1cccc(OC)c1OCCNCC1CSc2ccccc2O1 (stereo not drawn) | 10.3µM* | x | -3.7 | -5.0 | x | 20.6µM*
CC(=O)c1ccc(NC(=O)CSCc2cccc(F)c2)cc1 | x | x | x | -16.0 | x | x
Fc1ccc2cnc(-c3ccccc3)c(-c3cccc(C(F)(F)F)c3)c2c1 | 18.4µM* | x | 26.3 | 1.1 | x | 16.4µM*
COc1cc(NC(=S)NC(=O)c2ccc(C)cc2C)ccc1NC(=O)c1cccs1 | u | u | 25.5 | -1.1 | u | u
CCCc1noc(COc2ccc3c(C)cc(=O)oc3c2)n1 | x | x | x | 0.8 | x | x
Cc1sc(-c2ccsc2)nc1-c1ccc(F)c(F)c1 | x | x | x | 3.2 | x | x
Cc1cccc(C(=O)N2CCC(=O)N([C@H](COCc3ccc(Cl)cc3)Cc3ccccc3)CC2)c1 | u | 34.3% | -11.6 | -3.1 | -10.6% | u
Cc1cc(C)n(-c2nc(SCCN3CCOCC3)c3c4c(sc3n2)CCCC4)n1 | 20.6µM* | x | 23.1 | -6.3 | x | -31.9%
Cc1ccccc1-c1nc(SCC(=O)NCCc2ccc(Cl)cc2)n2[nH]c(=O)cc2n1 | x | x | x | -2.0 | x | x
O=C(NCCc1ccc(O)cc1)C1CCN(c2nc(Cl)nc3nc[nH]c23)CC1 | x | x | x | 0.3 | x | x
COc1ccc(-c2cc(C(=O)O)c3cc(C(C)C)ccc3n2)cc1 | x | x | x | 20.0 | x | x
CCNC(=S)Nc1sc2c(c1C#N)CCC(C)C2 (stereo not drawn) | u | 11.2µM* | -21.5 | -5.0 | u | 9.6%
CC(=O)Nc1ccc(S(=O)(=O)Nc2nc(CN3CCOCC3)nc3sc4c(c23)CCCC4)cc1 | u | -1.8% | -4.0 | -5.7 | 17.9% | -4.8%
CCOc1ccc(-c2cc(-c3nc(-c4ccc(OC)c(OC)c4)no3)[nH]n2)cc1 | 6.51µM* | x | x | -5.4 | x | 16.4µM*
Cc1ccc(OCC(=O)N/N=C/c2cccc(O)c2)cc1 | x | x | x | 1.9 | x | x
CCS(=O)(=O)c1ncc(Cl)c(C(=O)Nc2ccccc2OC)n1 | 1.03µM* | u | -94.2* | -1.9 | 1.41µM* | 1.03µM*
COC(=O)N/N=C/c1ccccc1Cl | -6.2% | 7.6% | -15.9 | -2.6 | 15.8% | 2.0%
OCc1cccc(-c2cnc3c(Nc4cccc(OC(F)(F)C(F)F)c4)nccn23)c1 | 16.4µM* | x | -16.1 | -10.3 | x | u
O=C(Cn1nc(C(F)F)cc1C(F)F)NNC(=S)Nc1ccc([N+](=O)[O-])cc1 | 23.2% | 10µM* | 25.5 | -2.2 | u | 18.4%
CCCc1cc(NCC2CCCO2)n2c(nc3ccccc32)c1C#N (stereo not drawn) | 23.1µM* | -7.1% | -4.2 | -7.2 | 8.0% | 18.4µM*
C=CCNC(=O)CSCc1coc(-c2ccc(Cl)cc2)n1 | x | x | x | -8.3 | x | x
Oc1ccc(NCc2ccccc2OCc2ccccc2Cl)cc1 | 5.17µM* | x | x | 32.6 | x | 14.6µM*
COc1ccc(NC(=O)CN(C)C(=O)Cc2c[nH]c3ccccc23)cc1 | -22.1% | x | -3.6 | 4.7 | x | -5.3%
C=CCN(Cc1cccs1)C(=O)CCc1ccco1 | x | x | x | -0.1 | x | x

Source: PubChem BioAssay (National Center for Advancing Translational Sciences (NCATS))
